Screens as filed in PubChem.
KB-V1 cytotox = kills drug-selected multidrug resistant KB-V1 cells; KB-V1 MDR cells viability, CellTiter-Glo, 72 h; 3.4% of 400,000 active; Potency, µM (top dose mostly 46.1 µM), usual class: cytotoxic; further: on the % scale 0 is the no-effect control and ±100 the full control effect; nearly all actives have a fitted effect of over 60% in size
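Cells of the MDR subline KB-V1 are plated, dosed with compound at multiple concentrations, and incubated 72 h at 37 degrees C; CellTiter-Glo is then added and luminescence read after 10 min.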
HT1080NT lethal = kills 2HG-producing HT-1080-NT fibrosarcoma cells | HT-1080-NT fibrosarcoma viability, CellTiter-Glo ATP luminescence, 48 h | Potency, µM (titrated, usually from 46.1 µM), for inactives: at the highest dose activity, negative = less viability, hits mostly cytotoxic | 1.6% of 360,000 active | AID 686970;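 further: NT is the 2HG producing partner of a matched IDH1 knockdown line; 0% = DMSO-treated cells and -100% = media-only wells without cells; nearly all actives have a fitted effect of over 55% in size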
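Read-out is CellTiter-Glo luminescence after 10 minutes at room temperature, following 48 hours' compound treatment of HT-1080-NT cells (750 cells/well, RPMI, 5% FBS, 37 degrees C).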
TGFb SMAD3 inh = blocks TGF-b signaling. HepG2 CAGA-GFP TGF-b/SMAD3 reporter, GFP fluorescence, 18 h; TGF-beta stimulated, 500 pg/mL final. Potency, µM (titrated, usually from 46.1 µM), for inactives: at the highest dose activity, negative = inhibition, actives largely listed as inhibitors. 1.2% of 410,000 active. AID 588855; further: on the % scale 0 is the no-effect control and ±100 the full control effect; nearly all actives have a fitted effect of over 65% in size
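Smad-responsive CAGA-GFP expression was quantified in HEPG2 cells exposed to compounds and 500 pg/mL final TGF-beta for 18 h at 37 degrees C; unstimulated wells defined full inhibition.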
HepG2 viability = kills HepG2 cells in TGF-b inhibitor counter-screen. 0.76% of 410,000 active. Potency, µM (doses to about 46.1 µM), inactives show at the top dose activity change, negative = cytotoxicity, hits mostly cytotoxic. HepG2 CAGA-GFP viability, ATP luminescence, 18 h
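HepG2 CAGA-GFP cells (1000/well, DMEM with 1% FBS) received compound, then TGF-beta at 500 pg/mL final, and were incubated 18 hours at 37 degrees C. Viability was read by CellTiter-Glo luminescence. Media-only wells were set as complete cell-killing and DMSO as no toxicity.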
HT1080 IDH1KD tx = HT-1080 IDH1 knockdown cell toxicity (counter line). AID 686971. 2% of 360,000 active. Potency, µM (top dose mostly 46.1 µM), without a hit: at the top dose activity, negative = toxicity, actives largely listed as cytotoxic. HT-1080 IDH1 knockdown viability, ATP luminescence, 48 h;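 further: 0% = DMSO wells and -100% = cell-free medium wells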
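In this qHTS, HT-1080 cells depleted of IDH1 are exposed for 48 h at 37 °C to compound titrations. Toxicity is scored from CellTiter-Glo luminescence, with DMSO as full viability and medium alone as none.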
KB-3-1 tox = KB-3-1 parental cell cytotoxicity; Potency, µM (highest dose often 46.1 µM), actives largely listed as cytotoxic; AID 1347075; 1.4% of 400,000 active; KB-3-1 viability, CellTiter-Glo ATP luminescence, 72 h; further: on the % scale 0 is the no-effect control and ±100 the full control effect; nearly all actives have a fitted effect of over 60% in size
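KB-3-1 cells, DMEM (no phenol red) + 10% FBS; compound by pin transfer, 72 h, 37 °C. Readout: CellTiter-Glo luminescence after 10 min. Data normalized, curve-fitted.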
* marks the source's active call; other numbers are inactive results; i = inactive; ? = inconclusive; . = not tested or not shown. Hits are enriched below; roughly 6.6% of the tested compounds scored in any of these assays. The call rests on the fitted dose curve; in most records, active means well fitted curve in the direction sought with a large enough effect; inconclusive means small, poorly fitted or top-dose-only effect, or another doubt; inactive means no such curve, though single readings can be large; an effect the other way counts as inactive or inconclusive. Potency means the concentration at half of the fitted maximal effect.

SMILES	KB-V1 cytotox	HT1080NT lethal	TGFb SMAD3 inh	HepG2 viability	HT1080 IDH1KD tx	KB-3-1 tox
COc1ccc(C(=O)Nc2ccc(NC(=O)c3cccc(F)c3)cn2)cc1	i	1%	-22%	-29%	-3%	i
CC(C)Sc1ncc(Cl)c(C(=O)Nc2ccc(S(=O)(=O)N3CCCCC3)cc2)n1	i	.	-2%	3%	.	i
Cc1ccc(C(NC(=O)C(C)C)c2cc([N+](=O)[O-])c3cccnc3c2O)cc1 (configuration not stated)	?	?	-15%	-4%	15µM*	?
COc1ccc(-n2nc(C(=O)Nc3ccc(Cl)cn3)c3c4ccccc4n(C)c3c2=O)cc1Cl	?	.	0%	-9%	.	i
COc1ccc(OC)c2c(/C=C/c3ccc(N(C)C)cc3)ccnc12	i	.	0%	9%	.	i
CN(C)S(=O)(=O)c1ccc(C(=O)NN2C(=O)NC3(CCCCC3)C2=O)cc1	i	6%	?	9%	0%	i
CCc1ccc(NC(=O)C(=O)NCCc2sc(-c3ccc(OC)c(OC)c3)nc2C)cc1	i	.	-1%	-5%	.	i
O=S(=O)(Nc1nc2ccccc2nc1Nc1ccc2c(c1)OCO2)c1ccc(F)cc1	5.8µM*	4%	0%	22%	1%	?
COc1ccc(OC)c(CNc2ncnc3onc(-c4ccc(Cl)cc4)c23)c1	8.2µM*	.	3%	-8%	.	5.8µM*
CNC(=O)CC12CC3CC(CC(C3)C1)C2	i	2%	6%	-3%	4%	i
COc1cccc(/C=N/NC(=S)NC2CC3CCC2C3)c1OC (configuration not stated)	i	5%	-8%	2%	-1%	i
CN(C)c1cccc(-c2cnc(N3CCC(c4ncc[nH]4)CC3)s2)c1	i	.	.	.	.	i
CCOc1ccc(NC(=O)c2cc(OC)nc3ccccc23)cc1	?	0.46µM*	-25%	-2%	0.46µM*	1.2µM*
COCCNC(=S)N=Nc1c(O)[nH]c2ccc([N+](=O)[O-])cc12	i	3%	7%	17%	26µM*	i
O=C1/C(=C/c2cccnc2)SC(=S)N1C1CCS(=O)(=O)C1 (configuration not stated)	?	-24%	-10%	-33%	18µM*	?
Cc1ccc(C(=O)Nc2ncc(Cc3ccc(SC(F)F)cc3)s2)cc1	1µM*	1.8µM*	?	1%	2.6µM*	?
CC(=O)O[C@H]1C(=O)[C@@]2(C)C([C@H](OC(=O)c3ccccc3)[C@]3(O)C[C@H](OC(=O)[C@H](O)[C@@H](NC(=O)c4ccccc4)c4ccccc4)C(C)=C1C3(C)C)[C@]1(OC(C)=O)CO[C@@H]1C[C@H]2O (some centres not stated)	?	?	?	0%	0.18µM*	0.058µM*
Cc1cc(Cl)ccc1NC(=S)NCc1ccco1	21µM*	14%	3%	3%	14%	i
O=C1c2cccc(OCC(=O)N3CCCc4ccccc43)c2CCN1Cc1cccnc1	3.7µM*	-7%	?	-19%	-11%	?
O=C(c1cnn2c1NC(c1ccco1)CC2C(F)(F)F)N1CCN(c2cccc(Cl)c2)CC1 (configuration not stated)	?	15µM*	?	-14%	18µM*	?
CSCC[C@H](NC(=O)OC(C)(C)C)c1nnc(SCC(=O)N(C)C)o1	i	10%	-2%	-1%	10%	i
Cc1ccccc1NC(=O)CSc1nccn1C	i	.	-5%	-7%	.	?
Clc1cnc(N/N=C/c2cccs2)c(Cl)c1	?	-12%	-2%	-37%	-24%	?
CN(C)c1oc(-c2ccco2)nc1S(=O)(=O)c1ccc(Br)cc1	4.6µM*	3%	0%	6%	-1%	i
Cc1ccc(-n2nc3c(N4CCC(C(=O)N5CCCCC5)CC4)nnc(C)c3c2C)cc1	i	.	?	-19%	.	i
SMILES	KB-V1 cytotox	HT1080NT lethal	TGFb SMAD3 inh	HepG2 viability	HT1080 IDH1KD tx	KB-3-1 tox
CC1=C(C(=O)N(C)C)CC(CC(=O)NCc2cccc3ccccc23)C(=O)N1CCCN1CCCC1=O (configuration not stated)	i	0%	-12%	-1%	6%	i
Cc1ccc(CNC(=O)CCCc2ccccc2)cc1	i	6%	0%	-15%	6%	i
COc1cc(CN2C[C@@H](CO)O[C@@H](n3cnc4c(NC5CCCC5)ncnc43)C2)cc(OC)c1OC	i	11%	1%	5%	8%	i
COc1ccccc1Cc1nc2ccccc2nc1SCC(=O)NCc1ccccc1Cl	.	.	-2%	5%	.	.
Cc1ccc(-c2cc3c(N4CCN(c5cc(C)ccc5C)CC4)nccn3n2)cc1	i	.	1%	-2%	.	?
CCOC(=O)c1c(C)[nH]c(C(=O)N/N=C/c2ccc(OC)c(OC)c2)c1C	i	14%	8%	-4%	?	?
O=C(CCN1Cc2ccccc2C1)c1ccc2c(c1)OCCO2	i	?	13µM*	10µM*	11µM*	i
CC(C)COc1ccc(CNC(=S)Nc2ccccc2)cc1Cl	i	-22%	11µM*	13µM*	?	i
CC(=O)c1cccc(NC(=S)NCc2ccccc2)c1	i	9%	9%	3%	4%	i
CC(C)(C)c1ccc2c(c1)OC(C(=O)N/N=C/c1ccc([N+](=O)[O-])o1)CO2 (configuration not stated)	i	-25%	-10%	-34%	?	i
O=C(OCCNc1nc(-c2ccccc2)nc2ccccc12)c1cccnc1	?	-10%	-5%	-13%	-3%	i
CCc1cc(C(=O)c2ccc(C)cc2)c(NC(=O)CCl)s1	?	?	-10%	-37%	?	23µM*
COc1cccc(CN2CCC2(C)C(=O)Nc2ccc3c(c2)OCO3)c1F (configuration not stated)	?	-9%	-2%	-3%	?	i
COc1ccc(CN2C(=O)CCC2(C)C(=O)NC2CCCCC2)c(OC)c1 (configuration not stated)	21µM*	5%	-3%	4%	8%	i
CCN1CCN(CCCNC(=O)c2cc3c(s2)-c2c(C)cccc2OC3)CC1	i	.	?	-89%	.	i
Cc1ccc(C(=O)N/N=C2\CCc3ccccc32)c(C)c1	23µM*	-3%	-4%	-10%	-2%	i
O=C(/C=C/c1ccccc1)NC(=S)Nc1ccc(N2CCOCC2)c(Cl)c1	i	21%	-4%	15%	17%	i
Cc1[nH][nH]c(=O)c1C(c1c(C)[nH][nH]c1=O)c1cn(Cc2ccc(Cl)c(Cl)c2)c2ccccc12	13µM*	-20%	13µM*	-19%	?	23µM*
